Data: PubChem BioAssay AID2284123 (EPA ToxCast)
Calls of active or inactive are those of the source. How the source made its calls: active means hit-call score of the fitted dose curve at least 0.9, where 1 is the maximum; inactive means score below 0.9.

What follows are molecules tested against human PDE10A2 Phosphodiesterase, PDE10A (gene 10846) (UniProt Q9Y233) (assay: ERF_FR_ENZ_hPDE10A: Eurofins (ERF) Enzymatic LeadHunter Assay for human PDE10A2 Phosphodiesterase).
Sequence of human PDE10A2 Phosphodiesterase, PDE10A (gene 10846) (Q9Y233 whole entry, looked up): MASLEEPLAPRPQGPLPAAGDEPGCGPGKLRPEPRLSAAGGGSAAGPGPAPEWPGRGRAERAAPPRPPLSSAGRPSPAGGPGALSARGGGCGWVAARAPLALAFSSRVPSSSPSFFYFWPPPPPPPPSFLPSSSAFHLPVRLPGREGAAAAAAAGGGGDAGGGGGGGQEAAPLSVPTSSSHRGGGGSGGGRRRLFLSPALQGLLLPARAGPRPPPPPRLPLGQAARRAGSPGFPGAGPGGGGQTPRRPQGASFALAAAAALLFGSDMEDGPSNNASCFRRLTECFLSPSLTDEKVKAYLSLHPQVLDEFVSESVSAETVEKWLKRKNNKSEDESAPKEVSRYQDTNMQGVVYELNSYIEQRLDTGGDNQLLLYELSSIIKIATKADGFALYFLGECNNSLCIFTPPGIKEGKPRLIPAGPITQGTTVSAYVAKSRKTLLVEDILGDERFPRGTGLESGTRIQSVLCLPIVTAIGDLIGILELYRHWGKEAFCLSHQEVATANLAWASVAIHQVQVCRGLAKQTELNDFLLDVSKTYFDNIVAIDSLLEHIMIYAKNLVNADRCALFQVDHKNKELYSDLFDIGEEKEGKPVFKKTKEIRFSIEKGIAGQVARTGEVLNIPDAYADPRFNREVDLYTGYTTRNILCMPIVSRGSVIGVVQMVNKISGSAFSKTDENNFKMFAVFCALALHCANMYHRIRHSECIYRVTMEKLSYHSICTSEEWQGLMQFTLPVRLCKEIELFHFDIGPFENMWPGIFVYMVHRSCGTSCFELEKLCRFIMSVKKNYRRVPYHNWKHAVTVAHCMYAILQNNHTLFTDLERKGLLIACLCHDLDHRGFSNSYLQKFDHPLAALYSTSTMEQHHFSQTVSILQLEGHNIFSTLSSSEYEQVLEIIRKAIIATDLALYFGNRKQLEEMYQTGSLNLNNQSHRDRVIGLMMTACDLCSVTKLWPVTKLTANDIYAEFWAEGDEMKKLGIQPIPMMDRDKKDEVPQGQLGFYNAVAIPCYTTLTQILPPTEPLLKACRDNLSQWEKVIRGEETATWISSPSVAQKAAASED
Experimental: ERF_FR_ENZ_hPDE10A is a biochemical, single-readout assay that uses extracted gene-proteins in a cell-free assay. Measurements were taken 0.33 hour after chemical dosing in a 96-well plate. See PDE10A2 Human Phosphodiesterase Enzymatic Assay, Cerep.ERF_FR_ENZ_hPDE10A is an assay component calculated from the ERF_FR_ENZ_hPDE10A assay. It is designed to measure enzyme activity using a type of enzyme reporter as detected by scintillation counting with radiometry technology.Data from the assay component ERF_FR_ENZ_hPDE10A was analyzed at the assay endpoint, ERF_FR_ENZ_hPDE10A, in the positive analysis fitting direction relative to DMSO as the negative control and baseline of activity. Using a type of enzyme reporter, loss-of-signal activity can be used to understand changes in enzymatic activity as they relate to gene PDE10A. To generalize the intended target to other relatable targets, this assay endpoint is annotated to the phosphodiesterase intended target family, where the subfamily is cyclic nucleotide signaling.
Human cells are incubated for 20 minutes at room temprature with [3H]cAMP + cAMP (0.2uM) as sunstrate and Papaverine as control inhibitor. Test Sample Requirements: Minimum for 1) Screen: 60 ul of 10 mM stock -OR- 1 mg (pre-weighed) for 10 uM final testing. 2) Dose Response: 90 ul of 10 mM stock -OR- 1 mg (pre-weighed) for a top concentration at 10 uM.
In the case of O=C(/C=C/c1ccc(O)cc1)CC(=O)/C=C/c1ccc(O)cc1, the AC50 is reported as 295 nM (active).
